The full ranking holds about 25,000 sequences; the median of “ln(normalized median fluorescence intensity)” is about 9.3, and the highest 2% start at about 10. Shown is part of a subset that was picked to be rich in the highest values.

For this assay, the system named is PF3D7_0420300 AP2 domain 1 (GST-tagged). In words: gcPBM binding intensity (ln(normalized median fluorescence intensity)); higher = stronger DNA binding. In outline: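 The binding buffer was 1× PBS containing 1% milk, 0.2 mg/ml BSA, 0.5% salmon testes DNA and 0.03% Triton X-100. In it, GST-tagged P. falciparum DNA-binding domains expressed in E. coli were applied for 1 h to an Agilent 4 × 180k array of primer-extended double-stranded 36-bp intergenic genomic probes plus negative controls. Binding intensity, read with Alexa488 anti-GST antibody and a 488 nm scan, is the highest Masliner-normalised natural-log median intensity across replicate spots of either probe orientation.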
Regarding “ATATATATATATATATGTACATATTCACTTATATTT [XGTACX_site5324]”, the “gcPBM binding intensity (ln)” value stood at 9.18.

Take “AAAATATATACACAAACATGCATATAATAAATAAAT [TGCATGCA_site711]”: the “gcPBM binding intensity (ln)” value worked out at 9.48.

For the sequence “ATATAAAATATTACGTGTACACATAAATAAAAATAA [XGTACX_site3746]”, the “gcPBM binding intensity (ln)” value was 9.41. On to “TTTTTATGTAGAATTTTTTTATTTTTTCAAAATGGA [CACACA_negctrl_site166]”, for which the “gcPBM binding intensity (ln)” value was determined as 8.69.

Consider “TATTATCTCTTATGAACACACATTTTTATTTTCAAA [CACACA_site3353]”, for which the “gcPBM binding intensity (ln)” value amounted to 9.31.

On to “AAAAGTTTTATTTAAATGAATTAATCTTTACTATAT [CACACA_negctrl_site282]”, for which the “gcPBM binding intensity (ln)” value worked out at 9.07. As for “CTATATCATTTTCTAGCACACACATTGTTATTACCT [CACACA_site8204]”, the “gcPBM binding intensity (ln)” value was 9.84.

Regarding “AATACCCAAGGACACACACACACATATATATATATA [CACACA_site8345]”, the “gcPBM binding intensity (ln)” value was 10.2. Regarding “GGCATACACAGACACACACACACACCCACATATATA [CACACA_site591]”, the “gcPBM binding intensity (ln)” value came to 10.3. To “GCTATAAATACAGACGCACACATATACATACAGATA [CACACA_site5778]” belongs 9.49. For “AACAAAAAAACAAACACACACACACGCATATTTATA [CACACA_site7680]”, the “gcPBM binding intensity (ln)” value amounted to 10.2.

For “CACGCGCACGAACACACACACACACGCATATAAATA [CACACA_site7103]”, the “gcPBM binding intensity (ln)” value turned out to be 10.3. “GGCCCAACTTCTTCTGACGAAAACGTAAATTGTGTG [XGTACX_negctrl_site533]”: the “gcPBM binding intensity (ln)” value was 9.22. On to “AAAAAAAAAAAAGAAACACACATATATATATATATA [CACACA_site140]”, for which the “gcPBM binding intensity (ln)” value worked out at 9.23. Regarding “AAATAAAATAAAATAAAATAAAATTCTTTGATACCT [TGCATGCA_negctrl_site604]”, the “gcPBM binding intensity (ln)” value was 9.16. Consider “CACGCATACAGACACACACACACACCCATATATATA [CACACA_site636]”, for which the “gcPBM binding intensity (ln)” value was 10.2. As to “GTAATTTTATATGGTTGTACATATATATATATATAT [XGTACX_site6659]”, the “gcPBM binding intensity (ln)” value turned out to be 9.32. To “AAATTATAAATACCTACACACTTATCAAAATAAATT [CACACA_site5280]” belongs 9.56. In the case of “TTTTTTTTAATATTTTACATTGTCTGTTAACAAATA [CACACA_negctrl_site599]”, the “gcPBM binding intensity (ln)” value turned out to be 9.14. Turning to “TGAATATTCATGTGTGTGCGCATGTTGTTAGACCAT [GTGCAC_site9869]”, the “gcPBM binding intensity (ln)” value was 9.69.

Take “TTTATTTTATCATTTGCACACGCACCCAGACATAAA [CACACA_site4347]”: the “gcPBM binding intensity (ln)” value stood at 9.39. Consider “AAAAAAAAAAAGAAGGGTACATATTATATATAATAT [XGTACX_site6204]”, for which the “gcPBM binding intensity (ln)” value was found to be 9.43. With “CCTAAATAAATGGACACACACATATATATATATATA [CACACA_site1439]”, the “gcPBM binding intensity (ln)” value stood at 9.49. To “TTGGTTATACAACACATGCACACGTAAATAAATATT [CACACA_site3841]” belongs 9.38; to “CACACCCACAGACACACACACACATATATATATATA [CACACA_site363]”, 10.2. To “AATTAACAAAAACACACACACACACCCACAAAAAAA [CACACA_site517]” belongs 10.1; to “AATACTTACCAAAATACACACACACCCAAAATATAT [CACACA_site8559]”, 10.1. As for “AGTATACTCGGACACACACACACATATATATATATA [CACACA_site5031]”, the “gcPBM binding intensity (ln)” value amounted to 10.2.

For the sequence “AATTTTTTTTTTTTTTTTTTTTATATATGTGTGTGT [XGTACX_negctrl_site129]”, the “gcPBM binding intensity (ln)” value was found to be 9.74. Consider “AATAAAGCAATAAATACACACATATATATATATATA [CACACA_site2934]”, for which the “gcPBM binding intensity (ln)” value came out at 9.31. The same measure for “TATATATATATATATACACACATATATATATTTATA [CACACA_site627]”: 9.39. The same measure for “ATGCTATATTAAAAACGTACAAACTGTTTAGAAAAA [XGTACX_site8943]”: 9.12; for “AATATGTAGTAATCAAGTACTAATGTCTTAATTCGG [XGTACX_site308]”: 9.27. For “CTTAAATTTTTAAATACACACATACACCCATACACA [CACACA_site4461]”, the “gcPBM binding intensity (ln)” value came to 9.64. As to “TATATTTTCTATAGGTGTACTCCACATGCGGTGTTA [XGTACX_site7471]”, the “gcPBM binding intensity (ln)” value stood at 9.08.

“AGATATCTTGTGAAATAAAAAAAATAATTGCTTATA [CACACA_negctrl_site798]”: the “gcPBM binding intensity (ln)” value turned out to be 8.94. As to “CATACATACAGACACACACACATATAAATACATACA [CACACA_site6533]”, the “gcPBM binding intensity (ln)” value worked out at 10. The same measure for “AAAAAAAAAGTATTATGTACATAAAAATAAAAAAAT [XGTACX_site4166]”: 9.42. For the sequence “CATGCAAAAAATTCCACACACACACCCACATATAAA [CACACA_site1229]”, the “gcPBM binding intensity (ln)” value was found to be 9.92.

Regarding “TACACGCATGGACACACACACACACCCATATATATA [CACACA_site4522]”, the “gcPBM binding intensity (ln)” value amounted to 10.2. With “AACAAACACAGACACACACACACACTAATATGATTA [CACACA_site8770]”, the “gcPBM binding intensity (ln)” value turned out to be 10.2. In the case of “TAATAAATAAATGACACACACACACCCAAAAAAAAA [CACACA_site2623]”, the “gcPBM binding intensity (ln)” value amounted to 10.2. In the case of “TGGGAGCACAGACACACACACACACCCATATATATA [CACACA_site335]”, the “gcPBM binding intensity (ln)” value came out at 10.1. “AAGACACAAAAACACACACACATACATACATACATA [CACACA_site454]”: the “gcPBM binding intensity (ln)” value turned out to be 9.91. Consider “AAAATTCATATATACACACACGCACATATATATATA [CACACA_site90]”, for which the “gcPBM binding intensity (ln)” value amounted to 9.85. On to “ATTATAACACCTCCCCCCCTTTTTTTATGAAGACCA [CACACA_negctrl_site1043]”, for which the “gcPBM binding intensity (ln)” value was 10.4. “TGATCAATGGATTTAACACACAAAAAAAAAAAAAAA [CACACA_site3845]”: the “gcPBM binding intensity (ln)” value was 9.11.
